This is a sample that favours compounds with a hit; in the whole collection about 4.1% have one here.
DAX1 inh-1 = DAX1 (NR0B1) inhibitors on StAR promoter, primary screen, cell-based, luminescence, SF-1 (NR5A1), full-length DAX-1. HEK293T StAR-luciferase reporter, SF-1/DAX-1 repression relief. inhibition, % at 6.8 µM. 370,000 tested, 1.1% active;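 active = inhibition above the mean over all tested compounds plus 3 SD, cut at about 3.6% in these data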;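 also: 0% = DAX-1 cells with DMSO and 100% = cells lacking DAX-1 with DMSO; higher inhibition means more luminescence from relief of DAX-1 repression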
ssDAF-12 act = S. stercoralis DAF-12 nuclear receptor activators, primary screen, cell-based, luminescence, HEK293, GRIP1 co-expression, lit1-tk-luc. Nuclear hormone receptor DAF-12 (Strongyloides stercoralis). HEK293 ssDAF-12/GRIP1 lit1-tk-luc reporter; % of 3 µM dafachronic acid response. activation, % at 6.8 µM. 370,000 tested, 1% active;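 active = activation above the mean over all tested compounds plus 3 SD, cut at about 0.9% in these data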;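 also: 0% = DMSO-only wells and 100% = 3 µM delta7-dafachronic acid wells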
hcDAF-12 act = H. contortus DAF-12 nuclear receptor activators, primary screen, cell-based, luminescence, HEK293, lit1-tk-luc reporter | HEK293 hcDAF-12 lit1-tk-luc reporter; 0% DMSO, 100% Δ7-dafachronic acid | AID 652067, 2013 | 370,000 tested, 1.4% active | activation, % at 6.8 µM;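 active = activation above the mean of all tested compounds plus 3 SD, cut at about 5.5% in these data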;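 also: 100% = response to 3 µM Δ7-dafachronic acid high control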
DAX1 inh-2 = DAX1 (NR0B1) inhibitors, primary screen, cell-based, HEK293, Gal4-DAX1, luciferase luminescence; Nuclear receptor subfamily 0 group B member 1 (Homo sapiens), P51843; HEK293 Gal4-DAX1 luciferase reporter; inhibition, % at 6.75 µM; 340,000 tested, 0.99% active; AID 504766, 2011;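 active = inhibition above the mean over all tested compounds plus 3 SD, cut at about 4.2% in these data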;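 also: 0% = DAX1-transfected cells with DMSO and 100% = empty-vector control cells with DMSO; inhibition shows as a rise in luminescence from relieved DAX1 repression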
hgDAF12 agonist = H. glycines DAF-12 receptor agonists, primary screen, cell-based, luminescence, HEK293, GAL4 fusion, UAS-luciferase. Nuclear hormone receptor DAF-12 (Heterodera glycines), GAL4 fusion. HEK293 GAL4-hgDAF12 UAS-luciferase reporter, agonist luminescence; normalized to butyrate control. activation, % at 6.8 µM. 370,000 tested, 1.8% active. AID 687014, 2013;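 active = activation above a cutoff set at the mean of all screened compounds plus 3 SD, cut at about 10% in these data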;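 also: 0% = DMSO wells and 100% = sodium butyrate wells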
DAX1 inh confirm = DAX1 (NR0B1) inhibitors relieving SF-1 repression, confirmation, cell-based, luminescence, HEK293T, full-length DAX-1, SF-1 activated StAR promoter; HEK293T StAR-promoter luciferase reporter, SF-1/DAX-1 repression; 2,400 tested, 87% active; shares compounds with DAX1 inh-1; inhibition, % at 6.8 µM;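 active = inhibition above the average of every tested compound plus 3 SD, cut at about 3.8% in these data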;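 also: 0% = DAX-1 cells with DMSO and 100% = no DAX-1 control cells with DMSO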
Target sequence (P51843 whole entry, looked up): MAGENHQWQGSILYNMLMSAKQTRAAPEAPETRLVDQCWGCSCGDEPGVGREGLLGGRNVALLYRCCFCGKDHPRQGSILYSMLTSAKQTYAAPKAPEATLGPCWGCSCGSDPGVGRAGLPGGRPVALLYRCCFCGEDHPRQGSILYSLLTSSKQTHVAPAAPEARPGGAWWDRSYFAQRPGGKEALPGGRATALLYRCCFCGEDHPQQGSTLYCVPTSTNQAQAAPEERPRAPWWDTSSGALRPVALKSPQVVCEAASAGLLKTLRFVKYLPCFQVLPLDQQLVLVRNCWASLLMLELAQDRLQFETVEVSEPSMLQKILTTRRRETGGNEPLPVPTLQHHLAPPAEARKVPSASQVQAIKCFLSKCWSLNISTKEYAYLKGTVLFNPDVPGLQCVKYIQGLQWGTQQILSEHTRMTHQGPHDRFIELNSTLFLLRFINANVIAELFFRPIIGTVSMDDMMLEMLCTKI
SF1 mutant ctr = StAR reporter signal changes without DAX1, counter-screen for DAX1 inhibitor project, cell-based, luminescence, AF-2 mutant SF-1, transactivation; shares compounds with DAX1 inh-1; HEK293 StAR-luciferase, SF-1 AF2 mutant; inhibition, % at 6.8 µM; 2,400 tested, 78% active;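 active = inhibition above the mean of all tested compounds plus 3 SD, cut at about 3% in these data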;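 also: 0% = DAX-1 transfected cells with DMSO and 100% = cells without DAX-1 with DMSO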
Active calls of the source: *; x = no result given.

SMILES	DAX1 inh-1	ssDAF-12 act	hcDAF-12 act	DAX1 inh-2	hgDAF12 agonist	DAX1 inh confirm	SF1 mutant ctr
Cc1ccc2nc(SCC(=O)N3CCCC3)[nH]c2c1	4.8*	0	4	3	10	12*	6.1*
Cc1ccc(C)c(NC(=O)CN(C)C(=O)c2cc3ccccc3oc2=O)c1	5.9*	0	3	1	6	6.8*	5.6*
CC(C)(C)c1ccc(C(=O)NC(=S)N2CCOCC2)cc1	7.0*	0	3	4	13*	8.8*	3.4*
O=C(Nc1cccc(F)c1)Nc1ccc2c(c1)OCO2	7.0*	0	5	3	10	9.2*	5.3*
O=C(NC1CCCCC1)c1cc2nc3c(c(C(F)(F)F)n2n1)CCCC3	1	-1	0	0	3	x	x
CC/C(=N\O)c1c(O)c2c(n(-c3ccccc3)c1=O)CCCC2	0	-1	-1	0	-3	x	x
COc1ccc2nc(C)cc(SCC(=O)OC(C)C)c2c1	0	-2	-1	1	3	x	x
CCOC(=O)c1c(C)[nH]c(N=Nc2cccc(C)c2)c1C	4.6*	1	2	2	10	8.8*	3.9*
O=S(=O)(c1cc(Cl)ccc1Cl)N1CCC2(CC1)OCCO2	0	-1	-1	1	-2	x	x
CC(=O)N1CCOc2ccc(S(=O)(=O)N3CC(C)CC(C)C3)cc21 (stereo unspecified)	-1	-1	2	0	-1	x	x
COc1ccc(NC(=S)Nc2cccc(S(=O)(=O)N3CCCCC3)c2)cc1	-1	-1	0	-1	-2	x	x
O=C(c1ccc2c(Cl)c3c(nc2c1)CCCC3)N1CCC(N2CCCCC2)CC1	9.0*	-1	-1	1	9	7.0*	6.1*
COc1ccc(OC)c(CN2CCN(C(=O)CN3C(=O)NC4(CCCC4)C3=O)CC2)c1	4.9*	-1	-1	0	0	-2	0
N#Cc1ccc2sn(-c3ccccc3)c(=O)c2c1	7.9*	0	3	3	11*	5.1*	3.5*
CCOC(=O)N1CCC(NC(=O)c2ccc3c(c2)N=C(C)c2c(C)ccc(C)c2S3)CC1	9.0*	-1	-2	0	-1	15*	-6
O=C(NCCOc1ccc(Cl)cc1)c1ccc2c(c1)OCCO2	5.8*	-1	2	1	6	7.5*	5.4*
O=C(COc1ccc(F)cc1)Nc1ccc2c(c1)OCCO2	5.0*	-1	4	1	10	4.2*	3
COc1ccc(NC(=O)C2=Cc3ccccc3OC2)cc1	8.0*	1.2*	5.8*	-1	18*	18*	8.2*
Cc1cc(NC(=O)c2cccc(Br)c2)n[nH]1	0	-1	1	1	5	x	x
O=C(COc1ccccc1)Nc1nccs1	4	0	3	1	6	x	x
COc1ccc(N2CCN(C3CCCN(S(=O)(=O)c4ccccc4)C3)CC2)cc1 (stereo unspecified)	-1	-1	-1	0	-3	x	x
CN(C(=O)CSc1nc2ccccc2o1)C1CCCCC1	9.0*	0	0	2	13*	7.2*	5.9*
Cc1ccccc1NC(=O)c1c(F)c(F)c(F)c(F)c1F	1	-1	1	0	2	x	x
CN(CC(=O)Nc1ccccc1Cl)C(=O)C1CSC2(C)CCC(=O)N12 (stereo unspecified)	1	-1	1	0	-1	x	x
CC1CN(C(=O)c2ccc(NS(=O)(=O)c3cccc(Cl)c3)cc2)CC(C)O1 (stereo unspecified)	-3	-1	4	-1	-2	x	x
SMILES	DAX1 inh-1	ssDAF-12 act	hcDAF-12 act	DAX1 inh-2	hgDAF12 agonist	DAX1 inh confirm	SF1 mutant ctr
Cc1c(N=C2N=C(NC(=O)Nc3ccc(Cl)cc3)c3ccccc32)c(=O)n(-c2ccccc2)n1C	0	-1	1	1	-2	x	x
CCN(CC)C(=O)c1oc(=O)c2ccccc2c1-c1ccc(C)cc1	-1	-1	-3	x	0	x	x
COc1ccc(O)c(C(=O)CC(=O)c2cccnc2)c1	6.5*	0	2	4	10	7.3*	6.9*
COc1ccc(C(CNC(=O)c2cccc(S(=O)(=O)Nc3ccccc3OC)c2)N2CCCCC2)cc1 (stereo unspecified)	6.9*	-1	0	2	2	5.9*	4.2*
CCOC(=O)c1c(-c2ccco2)csc1NC(=O)COC(=O)c1cnccn1	1	-1	-1	0	0	x	x
COc1ccc(C(=O)Nc2cccc(/C(C)=N\NC(=O)c3ccoc3C)c2)cc1OC	12*	0	3	2	13*	-1	-2
C#CCCCN([C@@H](CC(C)C)C(=O)OC)S(=O)(=O)c1ccccc1Br	-3	-1	-3	x	1	x	x
COc1ccc(C(=O)N=c2sc3c(C)ccc(OC)c3n2C)cc1	4.8*	0	5	4	13*	3	-4
O=C(O)c1ccc(CNC(=O)C2CCN(S(=O)(=O)c3cccs3)CC2)cc1	0	-1	1	1	1	x	x
O=C(c1cc([N+](=O)[O-])ccc1N1CCOCC1)N1CCN(c2ccccc2)CC1	14*	1	1	1	-4	17*	-6
CC(=O)N1N=C(c2ccc(Br)cc2)CC1c1cn(C)c2ccccc12 (stereo unspecified)	-1	0	1	0	2	x	x
CCc1ccc(C2=NN(C(=O)OC)C(O)(C(F)(F)F)C2)cc1 (stereo unspecified)	6.6*	1.0*	6.0*	-2	9	12*	5.4*
CCN(C(=O)[C@@H]1CC(=O)O[C@@H]1c1ccccc1)c1ccccc1	-1	-1	-3	x	-1	x	x
COc1cccc(-c2cc(C(F)(F)F)n3nc(C(=O)N4CCCCC4c4cccnc4)cc3n2)c1 (stereo unspecified)	1	-2	-2	1	-4	x	x
